# Laboratory results taken from PubChem BioAssay AID1211 (NMMLSC, 2008).
# Activity calls are given as the source filed them. The rule behind the calls is not given here.
# Molecular target: Estrogen receptor (Homo sapiens) (UniProt P03372)
# Assay: ERalpha ligand binders by competition, primary screen, cell-based, Cos7 ERalpha-GFP, flow cytometry (AID 1211);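 note: 0% = DMSO vehicle wells and 100% = no E2-Alexa633 signal left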
# Details: fluorescent ligand competition, stronger effect = higher value
# Chain of Estrogen receptor (Homo sapiens) (P03372 whole entry, looked up): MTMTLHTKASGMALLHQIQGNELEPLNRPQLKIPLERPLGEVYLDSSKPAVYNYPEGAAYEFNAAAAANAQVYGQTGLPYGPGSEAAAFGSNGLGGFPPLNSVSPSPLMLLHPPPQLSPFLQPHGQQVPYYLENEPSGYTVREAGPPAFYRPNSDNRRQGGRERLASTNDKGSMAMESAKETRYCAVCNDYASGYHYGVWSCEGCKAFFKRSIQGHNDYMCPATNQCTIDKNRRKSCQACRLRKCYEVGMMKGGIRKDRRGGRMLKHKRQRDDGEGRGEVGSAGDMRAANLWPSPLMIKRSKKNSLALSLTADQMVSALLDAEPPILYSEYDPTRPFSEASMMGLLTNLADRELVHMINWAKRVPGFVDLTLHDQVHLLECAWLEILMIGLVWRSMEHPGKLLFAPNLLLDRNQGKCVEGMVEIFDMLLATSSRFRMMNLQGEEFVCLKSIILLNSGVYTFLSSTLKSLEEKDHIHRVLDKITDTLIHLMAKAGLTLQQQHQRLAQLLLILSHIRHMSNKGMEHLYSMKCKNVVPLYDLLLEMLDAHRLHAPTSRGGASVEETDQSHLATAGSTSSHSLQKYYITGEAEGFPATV
SMILES,inhibition of ligand binding (at 10 µM),"inhibition of ligand binding (binding inhibition, at 0.1 µM) [%]"
Cc1cc(C(=O)CSc2nnc(-c3ccccc3F)o2)c(C)n1Cc1cccs1,69% (active),16
Cc1noc(C)c1COc1ccc(C(=O)OCC(=O)N2c3ccccc3NC(=O)C2(C)C)cc1,59% (inactive),16
Nc1nc(-c2ccc3c(c2)NC(=O)CO3)cs1,32% (inactive),12
NC(=O)c1c(NC(=O)c2cccs2)sc2c1CCCCCC2,0% (inactive),22
CCCCn1c(=O)[nH]c2nc3cc(N)ccc3nc2c1=O,4% (inactive),1
Cc1ccc(C(=O)CSC2=C(C#N)C(c3ccco3)CC(=O)N2)c(C)c1 (stereo unspecified),49% (inactive),53
CC(=O)Nc1ccc2[nH]c(C)cc(=O)c2c1,27% (inactive),19
CCOc1cc(N2CCOCC2)c(OCC)cc1NC(=O)c1cc(-c2ccco2)nc2ccccc12,24% (inactive),4
CC(=O)Nc1ccc(N=Cc2nc(-c3ccc(C)cc3)oc2O)cc1,29% (inactive),60
CCc1ccc(-c2nn(-c3ccccc3)cc2CSC(=N)N)cc1,22% (inactive),45
COc1ccccc1/C=c1\sc2nc(-c3ccco3)nn2c1=O,40% (inactive),25
Nc1ccc(N2CCN(C(=O)c3ccco3)CC2)cc1,28% (inactive),33
COc1ccc2cc3c(N)nn(C(=O)Cc4ccc(Cl)cc4)c3nc2c1,18% (inactive),16
COc1ccc2c(c1)c1nc3ccccc3nc1n2CCCN1C(=O)c2ccccc2C1=O,46% (inactive),33
CCCOc1ccc(-c2nn(-c3ccccc3)cc2/C=C2\SC(N)=NC2=O)cc1,50% (inactive),13
COc1cc(C(C#N)N2N=C(c3ccccc3)CC2c2ccccc2)ccc1O (stereo unspecified),3% (inactive),3
O=C(Nc1nc(-c2ccc(S(=O)(=O)N3CCOCC3)cc2)cs1)c1ccccc1,48% (inactive),25
O=C(NCCN1CCOCC1)c1cnn2c(-c3ccccc3)cc(-c3ccccc3)nc12,0% (inactive),8
O=C(COC(=O)c1ccccc1)NCc1ccco1,29% (inactive),27
COc1ccc(Cn2c(=O)[nH]c3cc(C(=O)NCc4ccc5c(c4)OCO5)ccc3c2=O)cc1,23% (inactive),53
CCn1c2ccccc2c2cc(NC(=O)CSc3nnc(-c4ccc(OC)cc4)n3N)ccc21,53% (inactive),17
Nc1nc2c(s1)CCc1c-2cnn1-c1ccccc1,13% (inactive),21
CC(=O)c1sc2nc(SCC(=O)N3CCCCC3)[nH]c(=O)c2c1C,33% (inactive),30
C[C@]12CC[C@@H]3c4ccc(O[C@@H]5O[C@H](C(=O)O)[C@@H](O)[C@H](O)[C@H]5O)cc4CC[C@H]3[C@@H]1C[C@@H](O)[C@@H]2O,72% (active),40
C/C(N)=C(/C#N)C(=O)CSc1nnnn1-c1ccc(C)cc1,9% (inactive),14
CCc1ccc2[nH]c(=O)c(CN(Cc3ccc4c(c3)OCO4)C(=O)c3ccco3)cc2c1,0% (inactive),62

SMILES,inhibition of ligand binding (at 10 µM),"inhibition of ligand binding (binding inhibition, at 0.1 µM) [%]"
CC1(C)OC(C)(C)/C(=C/Nc2ccc(O)cc2)C1=O,10% (inactive),12
COc1cc2c(cc1O)CC[n+]1cc3c(OC)c(OC)ccc3cc1-2,46% (inactive),9
CCOc1cccc2cc(-c3nnc(NCc4ccco4)s3)c(=O)oc12,47% (inactive),61
O=c1oc2ccccc2n1CCn1c2ccccc2c2nc3ccccc3nc21,27% (inactive),28
O=C(CSc1nc2scc(-c3ccco3)c2c(=O)n1-c1ccccc1)NCC1CCCO1 (stereo unspecified),0% (inactive),21
CS(=O)(=O)c1ccc2nc(NC(=O)CCC(=O)c3cccs3)sc2c1,33% (inactive),14
CCOc1ccc2nc(NC(=O)CCC(=O)c3cccs3)sc2c1,13% (inactive),17
NC(=S)n1[nH]c(-c2ccc([N+](=O)[O-])cc2)c(N=Nc2ccc(O)cc2)c1=O,10% (inactive),18
c1coc(-c2nn3c(-c4ccco4)nnc3s2)c1,15% (inactive),15
O=C(Nc1nccs1)c1nc(-c2ccccc2)n(-c2ccccc2)n1,27% (inactive),36
O=C(Nc1cccc(-c2cn3cccnc3n2)c1)c1ccc2c(c1)OCO2,22% (inactive),10
CCOC(=O)C1=c2/c(=C/c3ccccc3OC)c(N)c(C#N)n2C(=O)C(c2ccccc2OC)S1 (stereo unspecified),34% (inactive),21
C=C(C)CNC(=S)NNC(=O)CCn1c2cc(Cl)ccc2c2ccc(Cl)cc21,60% (inactive),15
Nc1ccc(-c2cc(-c3cccc(N)c3)nc(-c3ccccc3)n2)cc1,42% (inactive),2
ON=C1/C(=N\O)CC2(C/C1=N/O)OCCO2,33% (inactive),48
O=C1C(c2ccnc3ccccc23)=C(O)c2ccccc21,26% (inactive),28
Cc1ccc(Nc2nnc(SCC(=O)NCc3ccco3)s2)cc1,10% (inactive),12
O=C(Nc1nc(-c2nc3ccccc3s2)cs1)C1COc2ccccc2O1 (stereo unspecified),33% (inactive),11
O=C(COC(=O)c1ccccc1Oc1ccccc1)NCc1ccco1,13% (inactive),53
COc1cc(/C=C2\OC(=O)c3c(OC)cccc32)ccc1O,24% (inactive),28
COc1ccc(N=Cc2sc(O)c3ccccc23)cc1,37% (inactive),36
CC(=O)Nc1nonc1-c1nc2ccccc2n1N(C(C)=O)C(C)=O,44% (inactive),59
Cc1ccc(-c2n[nH]c(=S)n2/N=C/C=C/c2ccccc2[N+](=O)[O-])cc1,1% (inactive),14
O=C(NCc1ccco1)c1cc2cc3ccc(Cl)cc3nc2o1,49% (inactive),30
O=C(O)C1Nc2c(C(=O)N3CCOCC3)cccc2C2C=CCC12 (stereo unspecified),28% (inactive),15
NS(=O)(=O)c1ccc2c(c1)C1C=CCC1C(C1CC=CCC1)N2 (stereo unspecified),69% (active),17

SMILES,inhibition of ligand binding (at 10 µM),"inhibition of ligand binding (binding inhibition, at 0.1 µM) [%]"
Cc1ccc2[nH]c(=O)c(-c3nc4ccccn4c3NCc3ccco3)cc2c1,23% (inactive),16
O=C(O)C1OC(Oc2c(-c3ccc(O)c(O)c3)oc3cc(O)cc(O)c3c2=O)C(O)C(O)C1O (stereo unspecified),0% (inactive),62
COc1cccc2cc3c(=O)n(-c4ccccc4)nc-3oc12,47% (inactive),23
CCOC(=O)c1c(NC(=O)CSc2nnc(-c3ccccc3)o2)sc(C(C)=O)c1C,21% (inactive),33
O=C1Nc2ccccc2SC(c2ccccc2)C1O (stereo unspecified),26% (inactive),46
CCCCOC(=O)c1c(C)oc2ccc(NS(=O)(=O)c3ccc4c5c(cccc35)C(=O)N4)cc12,66% (active),51
CCc1ccc(NC(=O)c2noc3c2CCC3)cc1,2% (inactive),9
Cc1cccc(N2CCN(C(=O)c3cc4c(=O)n(C)c5ccccc5c4n3C)CC2)c1C,55% (inactive),11
COCCOC(=O)c1[nH]c2c(c1C)C(=O)CC(c1ccco1)C2 (stereo unspecified),2% (inactive),8
COc1ccc2c(c1)[nH]c1c(=O)n(N)cnc12,55% (inactive),20
COc1ccc2c(c1OC)C(=O)N1N=C(c3ccc(O)cc3)CC21 (stereo unspecified),0% (inactive),30
Cc1noc(C)c1S(=O)(=O)N(CC(=O)O)c1ccc2c(c1)OCO2,0% (inactive),3
COc1ccc(C2Nc3ccccc3C(=O)N2Cc2ccccc2)cc1Cn1nnc2ccccc21 (stereo unspecified),54% (inactive),19
c1ccc(-c2nnc3sc(Cc4cccs4)nn23)cc1,28% (inactive),13
COc1ccc(C2=NN(C(=O)c3cccnc3)C(c3ccccc3)C2)cc1 (stereo unspecified),37% (inactive),30
O=C(NNC(=O)c1ccc(SCC2CCCO2)c([N+](=O)[O-])c1)c1ccc(Cl)c([N+](=O)[O-])c1 (stereo unspecified),35% (inactive),45
O=c1cc(-c2ccc(O)c(-c3c(O)cc(O)c4c(=O)cc(-c5ccc(O)cc5)oc34)c2)oc2cc(O)cc(O)c12,24% (inactive),9
COc1ccc(NC(=O)C(c2ccccc2)N(C)C(=O)c2ccc(=O)[nH]c2)cc1 (stereo unspecified),49% (active),86
CCCN(CCC)S(=O)(=O)c1ccc(NC(=O)Cc2cccs2)cc1,34% (inactive),18
COc1ccc(C2CC(c3c(-c4ccccc4)c4cc(Cl)ccc4[nH]c3=O)=NN2S(C)(=O)=O)cc1OC (stereo unspecified),29% (inactive),37
Nc1ccc(/C=C/C(=O)c2ccco2)cc1,9% (inactive),11
COC(=O)c1[nH]c2ccc(C)cc2c1NC(=O)CN1CCCc2ccccc21,49% (inactive),9
CN(c1ccccc1C(=O)O)S(=O)(=O)c1ccc2c3c(cccc13)C(=O)N2,40% (inactive),12
NC(=O)c1cccc2c1C(=O)N(C1CCCCC1)C2,26% (inactive),39
Cc1oc2cc(O)ccc2c(=O)c1Oc1ccccc1,58% (active),93
Cc1nn(-c2ccccc2)c2sc(C(=O)c3c(N)n(C)c(=O)n(C)c3=O)cc12,0% (inactive),16
